# Data as given in PubChem BioAssay (EPA / NIEHS).
# Inconclusive results are not listed. Calls of active or inactive are those of the source. Rule for the calls: active = hit-call score of the fitted dose curve at least 0.9, where 1 is the maximum; inconclusive = response in the unintended direction; inactive = score below 0.9.
# Assay: IUF_NPC1_cytotoxicity_72hr: Cytotoxicity Assessment at 72 hours in the Leibniz Research Institute for Environmental Medicine (IUF) Neural Progenitor Cell Proliferation Assay (NPC1) (AID 2284332);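 note: rising LDH signal means more cytotoxicity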
# Procedure: IUF_NPC1 is a cell-based, multiplexed assay that uses hNPC, a human primary neural progenitor cells, with measurements taken at 72 hours after chemical dosing in a 96-well plate. Human neural progenitor cells (hNPC) are generated from human fetal brain cortex at gestational week (GW) 16-19. Grown in suspension culture and under proliferative conditions (proliferation media and growth factors), these cells represent neural progenitor cell proliferation. In the NPC1 assay, hNPC's are exposed to the test compound for 72h. Cell proliferation is assessed as an increase in sphere area using automated phase contrast imaging and as incorporation of Bromodeoxyuridine (BrdU) during DNA synthesis using a luminescence-based cell proliferation ELISA. In parallel, the cell viability is assessed using an alamar blue viability assay and the cytotoxicity using a lactate dehydrogenase dependent membrane integrity assay.IUF_NPC1_cytotoxicity_72hr is one of 4 assay components measured from the IUF_NPC1 assay. It is designed to measure cytotoxicity at 72 hrs due to loss of membrane integrity. LDH measurements are performed from medium supernatants of each well and are based on the reduction of resazurin to resorufin measured as fluorescence signal (relative fluorescence unit) in a multiplate reader. Data from the IUF_NPC1_cytotoxicity_72hr component was analyzed at the endpoint IUF_NPC1_cytotoxicity_72hr in the positive analysis fitting direction relative to the dynamic range and baseline of activity. Using a type of viability reporter, gain-of-signal activity can be used to understand cytotoxicity effects.
# After the cell expansion period, the cells are cultured for up to four weeks in which they are passaged every week. Between one to three days after passaging, depending on the size chosen for passaging, spheres at a size of 0.3 mm are used in the assay. For the assessment of neural progenitor cell proliferation, the spheres are plated in poly-Hema coated 96-well U-bottom plates filled with proliferation medium containing growth factors (EGF and FGF). One 0.25 - 0.35 mm big sphere is plated in the middle of each well. Within 3 days NPCs proliferate and grow in size. Cultivation during the test method is performed at 37C and 5% CO2 at a pH of 7.2-7.6. As a positive control, spheres are cultivated in the absence of growth factors (EGF and FGF), which dramatically reduces proliferation. Exposure starts on the plating day (day 0) and is continued over three days, without chemical renewal, until the experiment is terminated. The assay is terminated by the assessment of cell viability, cytotoxicity, and proliferation by BrdU. All endpoints are generated from the same experimental run and from each well/sphere in the 96-well plate.
SMILES,AC50,outcome
CN(C)C(=S)SSC(=S)N(C)C,20.5 µM (active),
CCOc1cc(Oc2ccc(C(F)(F)F)cc2Cl)ccc1[N+](=O)[O-],,inactive
C=CC1(C)OC(=O)N(c2cc(Cl)cc(Cl)c2)C1=O (centres undefined),,inactive
Cc1ccc(-c2c(Cl)nc(C#N)n2S(=O)(=O)N(C)C)cc1,,inactive
CO/C=C(/C(=O)OC)c1ccccc1Oc1cc(Oc2ccccc2C#N)ncn1,,inactive
COP(N)(=O)SC (centres undefined),,inactive
CC(C)(C)c1ccc(CSc2cnn(C(C)(C)C)c(=O)c2Cl)cc1,,inactive
CCOC(=O)CC(SP(=S)(OC)OC)C(=O)OCC (centres undefined),,inactive
COC(=O)N(OC)c1ccccc1COc1ccn(-c2ccc(Cl)cc2)n1,,inactive
CCCCOC(=O)c1ccccc1C(=O)OCCCC,,inactive
N#Cc1nn(-c2c(Cl)cc(C(F)(F)F)cc2Cl)c(N)c1S(=O)C(F)(F)F (centres undefined),,inactive
COP(=S)(OC)Oc1nc(Cl)c(Cl)cc1Cl,,inactive
CNC(=O)ON=CC(C)(C)SC,,inactive
CCCCC(CC)COC(=O)c1ccccc1C(=O)OCC(CC)CCCC (centres undefined),,inactive
